In PubChem BioAssay:
Inconclusive results are not listed. Calls of active or inactive are those of the source. Unless noted, how the calls were made is not given here.

How the values were obtained:
[1] = biological target: Mitogen-activated protein kinase 7 (Homo sapiens) (UniProt Q13164); test: Gal4-ERK5 driven luciferase induction – cell-based, HTS, primary screen (AID 1508626;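 active means luciferase signal above three times the same-plate solvent-only control wells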;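 further: luciferase driven by Gal4-ERK5 fusion binding five Gal4 sites before minimal TATA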); conditions: HeLa Gal4-ERK5 transactivation, 18 h, at 5 µM, active compounds read high
Sequence of Mitogen-activated protein kinase 7 (Homo sapiens) (Q13164 whole entry, looked up, the tested form may be a part): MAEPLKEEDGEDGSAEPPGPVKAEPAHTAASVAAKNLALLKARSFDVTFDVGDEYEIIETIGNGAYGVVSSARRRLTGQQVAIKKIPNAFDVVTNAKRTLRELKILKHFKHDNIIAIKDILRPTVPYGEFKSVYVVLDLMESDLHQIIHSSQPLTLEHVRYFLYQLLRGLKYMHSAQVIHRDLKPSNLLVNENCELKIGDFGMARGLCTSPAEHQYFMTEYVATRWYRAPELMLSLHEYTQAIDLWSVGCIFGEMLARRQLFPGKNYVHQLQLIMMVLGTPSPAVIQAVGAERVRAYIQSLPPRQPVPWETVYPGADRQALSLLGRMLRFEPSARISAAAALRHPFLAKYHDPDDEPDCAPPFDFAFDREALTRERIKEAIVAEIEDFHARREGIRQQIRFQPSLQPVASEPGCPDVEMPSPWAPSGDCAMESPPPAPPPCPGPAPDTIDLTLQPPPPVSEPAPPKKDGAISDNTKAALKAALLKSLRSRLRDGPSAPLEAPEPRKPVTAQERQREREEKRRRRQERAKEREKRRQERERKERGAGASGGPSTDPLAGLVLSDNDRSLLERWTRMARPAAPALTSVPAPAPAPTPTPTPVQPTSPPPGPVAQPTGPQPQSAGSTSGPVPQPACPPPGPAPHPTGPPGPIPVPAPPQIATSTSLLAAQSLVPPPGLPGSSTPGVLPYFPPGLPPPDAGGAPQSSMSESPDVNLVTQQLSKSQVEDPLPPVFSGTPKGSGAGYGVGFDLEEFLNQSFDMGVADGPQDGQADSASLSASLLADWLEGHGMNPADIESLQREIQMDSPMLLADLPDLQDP

[2] = viability loss in pontine glioma line – cell-based, SU-DIPG-XVII, MIPE5.0, CellTiter-Glo, qHTS, dose response (AID 1347060; cut-off not given, nearly all actives have AC50 up to about 26 µM;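 on AC50: cells exposed to compound for 48 hours before viability readout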); conditions: CellTiter-Glo ATP luminescence
[3] = viability loss in pontine glioma line – cell-based, SU-DIPG-XIII, MIPE4.0, CellTiter-Glo, qHTS, dose response (AID 1347061; cut-off not given, nearly all actives have AC50 up to about 37 µM;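 further: cells exposed to compound for 48 hours before readout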); conditions: CellTiter-Glo ATP luminescence
[4] = viability loss in pontine glioma line – cell-based, JHH-DIPG-1, MIPE4.0, CellTiter-Glo, qHTS, dose response (AID 1347062; cut-off not given, nearly all actives have AC50 up to about 27 µM;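 on AC50: cells exposed to compound for two days before readout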); conditions: JHH-DIPG-1 viability, CellTiter-Glo ATP luminescence
[5] = viability loss in pontine glioma line – cell-based, SU-DIPG-IV, MIPE4.0, CellTiter-Glo, qHTS, dose response (AID 1347063; cut-off not given, nearly all actives have AC50 up to about 30 µM;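 further: compound exposure lasted 48 hours before the viability readout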); conditions: CellTiter-Glo ATP luminescence
[6] = viability loss in pontine glioma line – cell-based, SU-DIPG-XIII, MIPE5.0, CellTiter-Glo, qHTS, dose response (AID 1347064; cut-off not given, nearly all actives have AC50 up to about 23 µM); conditions: CellTiter-Glo ATP luminescence
[7] = viability loss in pontine glioma line – cell-based, SU-DIPG-XXV, MIPE5.0, CellTiter-Glo, qHTS, dose response (AID 1347065; cut-off not given, nearly all actives have AC50 up to about 26 µM;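 further: cells exposed to compound for 48 hours before ATP readout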); conditions: CellTiter-Glo ATP luminescence
[8] = growth inhibition of DIPG cells – cell-based, MIPE4.0 library, CellTiter-Glo luminescence, qHTS (AID 1347066; cut-off not given, nearly all actives have AC50 up to about 30 µM;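 further: cells exposed to compound for 48 hours before readout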); conditions: SU-DIPG-VI viability, CellTiter-Glo ATP luminescence
[9] = JHH-DIPG-1 glioma cell viability, MIPE5.0 library, CellTiter-Glo luminescence, qHTS (AID 1347067; cut-off not given, nearly all actives have AC50 up to about 26 µM;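 further: cells exposed to compound for 48 hours before readout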); conditions: JHH-DIPG-1 glioma viability, CellTiter-Glo ATP luminescence
[10] = growth inhibition of DIPG cells – cell-based, MIPE5.0 library, qHTS (AID 1347068; cut-off not given, nearly all actives have IC50 up to about 30 µM;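 on IC50: cells exposed to compound for 48 hours before viability readout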); conditions: SU-DIPG-XXV viability
[11] = compounds altering Cy5-DNA-NS3h complex signal – biochemical, LOPAC1280, artefact control for HCV NS3 helicase inhibitor project (AID 687037); conditions: Cy5-DNA-NS3h complex fluorescence interference counterscreen
[12] = blockers of cellular phospholipid synthesis – cell-based, LOPAC library, screen 4, primary screen (AID 1347384); conditions: animal cells, phospholipid biosynthesis inhibition screen; at 10 µM
[13] = tested on: Aerobactin synthetase IucA (Klebsiella pneumoniae); test: inhibition of K. pneumoniae IucA enzyme – biochemical, Tocris library, absorbance (AID 1345561); conditions: purified IucA enzyme assay, absorbance (OD) read-out; active compounds read low;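 tested at 8 µM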;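 further: 100% = enzyme without compound and 0% = no enzyme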
[14] = biological target: ATP-dependent translocase ABCB1 (Homo sapiens) (UniProt P08183); test: P-glycoprotein substrate transport blockade – cell-based (AID 377; in the data active means fluorescence slope change above about 50%); conditions: MDR1-expressing cells, fluorescent substrate accumulation slope; active compounds read high; concentration not given here
Sequence of ATP-dependent translocase ABCB1 (Homo sapiens) (P08183 whole entry, looked up): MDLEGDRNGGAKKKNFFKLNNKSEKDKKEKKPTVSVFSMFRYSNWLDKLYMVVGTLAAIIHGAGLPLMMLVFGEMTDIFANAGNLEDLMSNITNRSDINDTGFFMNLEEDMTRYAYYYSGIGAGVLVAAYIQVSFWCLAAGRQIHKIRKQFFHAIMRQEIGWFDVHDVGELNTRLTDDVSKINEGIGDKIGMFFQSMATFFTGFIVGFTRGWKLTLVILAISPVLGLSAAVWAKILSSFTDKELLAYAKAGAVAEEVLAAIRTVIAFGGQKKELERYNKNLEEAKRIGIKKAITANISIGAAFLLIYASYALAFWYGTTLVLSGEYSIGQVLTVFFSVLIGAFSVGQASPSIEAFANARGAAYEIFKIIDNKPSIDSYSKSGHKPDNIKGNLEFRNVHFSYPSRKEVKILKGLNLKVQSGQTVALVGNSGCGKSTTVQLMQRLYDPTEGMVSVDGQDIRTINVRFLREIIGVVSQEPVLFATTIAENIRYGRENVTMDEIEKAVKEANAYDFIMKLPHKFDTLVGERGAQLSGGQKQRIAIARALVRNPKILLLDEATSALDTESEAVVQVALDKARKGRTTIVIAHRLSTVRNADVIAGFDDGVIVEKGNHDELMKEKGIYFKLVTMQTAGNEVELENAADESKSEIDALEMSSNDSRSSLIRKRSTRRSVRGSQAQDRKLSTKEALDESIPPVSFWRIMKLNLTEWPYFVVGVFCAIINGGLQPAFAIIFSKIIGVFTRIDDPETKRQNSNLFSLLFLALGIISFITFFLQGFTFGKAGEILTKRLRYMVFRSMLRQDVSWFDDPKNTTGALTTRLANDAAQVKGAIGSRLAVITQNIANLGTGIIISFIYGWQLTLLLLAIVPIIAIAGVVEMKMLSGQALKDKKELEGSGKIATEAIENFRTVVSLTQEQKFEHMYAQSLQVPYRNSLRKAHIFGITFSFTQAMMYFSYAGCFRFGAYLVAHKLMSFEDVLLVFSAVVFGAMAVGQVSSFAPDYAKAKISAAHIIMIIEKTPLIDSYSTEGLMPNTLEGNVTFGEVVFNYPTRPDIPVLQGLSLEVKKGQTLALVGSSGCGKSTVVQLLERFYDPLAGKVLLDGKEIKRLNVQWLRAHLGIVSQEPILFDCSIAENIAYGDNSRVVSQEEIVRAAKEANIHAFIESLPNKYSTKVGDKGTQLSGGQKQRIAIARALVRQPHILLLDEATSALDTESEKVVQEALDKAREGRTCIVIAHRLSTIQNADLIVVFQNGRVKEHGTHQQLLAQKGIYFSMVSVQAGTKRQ

C[N+]1(C)[C@@H]2CC[C@H]1CC(OC(=O)C(CO)c1ccccc1)C2 (stereo partly specified)
inactive: luciferase signal [1] 60 AU

C[C@]12CC[C@H](O)CC1=CC[C@@H]1[C@@H]2CC[C@]2(C)C(=O)CC[C@@H]12
inactive: outcome [2] | outcome [3] | outcome [4] | outcome [5] | outcome [6] | outcome [7] | outcome [8] | outcome [9] | outcome [10] | luciferase signal [1] 48 AU

COP(=O)(OC)OC=C(Cl)Cl
inactive: luciferase signal [1] 84 AU

COc1ccc(C(=O)c2c(C)n(CCN3CCOCC3)c3ccccc23)cc1
inactive: outcome [3] | outcome [4] | outcome [5] | outcome [8]
active: AC50 [9] 16.6 µM

CC(=O)[C@H]1CC[C@H]2[C@@H]3CC[C@H]4C[C@H](O)CC[C@]4(C)[C@H]3C(=O)C[C@]12C
inactive: fluorescence ratio (interference) [11] 1 | outcome [12]

O=C(O)c1ccc2[nH]cc(CCCCN3CC=C(c4ccccc4)CC3)c2c1
inactive: remaining activity [13] 115%

C#C[C@]1(O)C=C[C@H]2[C@@H]3CCC4=CC(=O)CC[C@@H]4[C@H]3CC[C@@]21CC
inactive: outcome [2] | outcome [3] | outcome [4] | outcome [5] | outcome [6] | outcome [7] | outcome [8] | outcome [9]

CCCN1CCC[C@@H]2Cc3nc(N)ncc3C[C@H]21
inactive: fluorescence ratio (interference) [11] 1 | outcome [12]

Cc1ccc(S(=O)(=O)N[C@@H](CCCCN)C(=O)CCl)cc1
inactive: fluorescence ratio (interference) [11] 1 | outcome [12]

CC(C)NCC(O)c1ccc(N)c(C#N)c1 (stereo unspecified)
inactive: remaining activity [13] 122%

CC(C)(C)OC(=O)c1ncn2c1[C@@H]1CCCN1C(=O)c1c(Br)cccc1-2
inactive: remaining activity [13] 103%

c1ccc(C2CC2)c(OCC2=NCCN2)c1
inactive: fluorescence ratio (interference) [11] 1 | remaining activity [13] 102% | outcome [12]

O=C1NCN(c2ccccc2)C12CCN(CC1COc3ccccc3O1)CC2 (stereo unspecified)
inactive: fluorescence ratio (interference) [11] 0.9 | remaining activity [13] 104%

FC(F)(F)c1cccc(C2=CCN(CCc3ccc4ccccc4c3)CC2)c1
inactive: remaining activity [13] 94.1%

CCCC[N+]1(C)[C@@H]2CC(OC(=O)[C@H](CO)c3ccccc3)C[C@H]1[C@@H]1O[C@@H]12 (stereo partly specified)
inactive: outcome [2] | outcome [3] | outcome [4] | outcome [5] | outcome [6] | outcome [7] | outcome [8] | outcome [9] | outcome [10]

CCCCC/C=C\C/C=C\C/C=C\C/C=C\CCCC(=O)NCC(=O)O
inactive: fluorescence ratio (interference) [11] 1

COc1ccc(CN2CCNCC2)c(OC)c1OC
inactive: fluorescence slope change [14] 2.5%

Cc1cccc(C)c1NC(=O)CN1CCCC1=O
inactive: fluorescence ratio (interference) [11] 1 | outcome [3] | outcome [4] | outcome [5] | outcome [6] | outcome [7] | outcome [9] | outcome [10] | outcome [12]

CCCCc1ccc(C(=O)O)nc1
inactive: fluorescence ratio (interference) [11] 1.1 | outcome [12]

CC[N+](CC)(CC)CC
inactive: fluorescence ratio (interference) [11] 1

Clc1cccc(SC2CCNCC2)n1
inactive: remaining activity [13] 108%

C=CCN1C[C@H](C)N([C@H](c2ccc(C(=O)N(CC)CC)cc2)c2cccc(OC)c2)C[C@H]1C
inactive: remaining activity [13] 118%

Fc1ccc(C(OCCN2CCN(CCCc3ccccc3)CC2)c2ccc(F)cc2)cc1
inactive: fluorescence ratio (interference) [11] 1 | remaining activity [13] 118% | outcome [12]
active: fluorescence slope change [14] 119% | AC50 [2] 14.8 µM | AC50 [3] 20.9 µM | AC50 [4] 14.8 µM | AC50 [5] 13.2 µM | AC50 [7] 8.33 µM | AC50 [8] 16.6 µM | AC50 [9] 18.6 µM | IC50 [10] 16.6 µM

Cc1nnc2n1-c1sc(CCC(=O)N3CCOCC3)cc1C(c1ccccc1Cl)=NC2
inactive: remaining activity [13] 108%

N#CC(C#N)=Cc1ccc(O)c(O)c1
inactive: fluorescence ratio (interference) [11] 1 | remaining activity [13] 122% | outcome [12]
